The list is not random: actives were taken first. Their share in the collection is about 10%.
FLuc inh = blocks purified firefly luciferase enzyme activity | P08659 | purified P. pyralis luciferase, luminescence, biochemical | Potency, µM (doses to about 115 µM), usual class: inhibitors | hit rate 2.5% among 76,000 | AID 1347043; also: nearly all actives have a fitted effect of over 65% in size
Target sequence (P08659 whole entry, looked up): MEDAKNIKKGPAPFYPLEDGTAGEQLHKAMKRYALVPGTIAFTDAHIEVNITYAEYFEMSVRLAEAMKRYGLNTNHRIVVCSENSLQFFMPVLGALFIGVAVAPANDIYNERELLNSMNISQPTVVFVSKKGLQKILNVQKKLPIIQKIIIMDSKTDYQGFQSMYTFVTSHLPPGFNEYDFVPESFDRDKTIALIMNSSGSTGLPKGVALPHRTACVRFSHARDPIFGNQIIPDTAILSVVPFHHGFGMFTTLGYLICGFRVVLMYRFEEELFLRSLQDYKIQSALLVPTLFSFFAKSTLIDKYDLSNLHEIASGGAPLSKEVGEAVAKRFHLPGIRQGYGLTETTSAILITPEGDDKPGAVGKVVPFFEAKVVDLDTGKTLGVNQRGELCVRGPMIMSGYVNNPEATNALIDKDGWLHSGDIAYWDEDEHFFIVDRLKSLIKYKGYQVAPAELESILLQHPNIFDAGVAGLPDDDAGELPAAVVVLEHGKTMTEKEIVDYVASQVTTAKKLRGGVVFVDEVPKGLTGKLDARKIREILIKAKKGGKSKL
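Cell-free enzyme assay, 10nM P. pyralis luciferase, luciferin and ATP each at 10uM. Inhibition profiled over a 6-point titration, read as luminescence.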
GPT2 inhibitor = GPT2 alanine aminotransferase inhibition. Q8TD30. hit rate 0.25% among 100,000. Potency, µM (doses to about 57.7 µM), hits mostly inhibitors. Recombinant GPT2, coupled pyruvate oxidase/HRP Amplex Red fluorescence; also: nearly all actives have a fitted effect of over 60% in size
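Fluorescence of coupled pyruvate oxidase/HRP/Amplex Red system (50uM Amplex, 30 min, dark) reports pyruvate formed by GPT2. Enzyme reaction: 10ng/uL GPT2, 2mM L-alanine, 250uM a-KG, 30 min room temperature, pH 7.5; 50uM AOA control.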
3T3 cytotox = NIH 3T3 cell cytotoxicity | NIH 3T3 viability, CellTiter-Glo ATP luminescence, 48-72 h | hit rate 4.3% among 94,000 | Potency, µM (titrated, usually from 96.7 µM), hits mostly inhibitors | AID 1345082; also: nearly all actives have a fitted effect of over 55% in size
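Cytotoxicity was measured by CellTiter-Glo ATP luminescence after 48 or 72 h compound exposure at 37 °C. Mouse NIH 3T3 fibroblasts were seeded at 400 cells/well and dosed by 23 nL pin transfer.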
HEK293 tox = cytotoxic compounds in HEK 293 cells. HEK 293 viability, ATP luminescence (CellTiter-Glo), 48-72 h. hit rate 6.6% among 94,000. AID 1345083. Potency, µM (highest dose often 115 µM), hits mostly inhibitors; also: nearly all actives have a fitted effect of over 60% in size
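Cells seeded first (HEK 293, 250 cells/well), then compound added by pintool. Incubation ran 48 or 72 hr at 37 degree Celsius. CellTiter-Glo was added and luminescence imaged after 10 min at room temperature.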
hNpr1 antagonist = human Npr1 receptor antagonism | Potency, µM (titrated, usually from 46.3 µM), usual class: inhibitors | AID 1347048 | P16066 | HEK293 hNpr1 GloSensor cGMP, ANP-stimulated luminescence | hit rate 1.6% among 76,000; calls by dose curve; also: nearly all actives have a fitted effect of over 60% in size
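HEK293 cells stably expressing human Npr1 and cGMP GloSensor pGS-40F, loaded 2 h with 2% GloSensor reagent, given compound 30 min at room temperature. Luminescence read before and 20 min after 0.1 nM hNppA.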
Numbers stand for hits. Unless noted, calls follow the shape of the dose curve; as a rule, active = well fitted curve in the direction sought with a large enough effect; inconclusive = small, poorly fitted or top-dose-only effect, or another doubt; inactive = no such curve, though single readings can be large; an effect the other way counts as inactive or inconclusive.

For Clc1ccc(Cn2ccnc2-c2cc3n(n2)CCCNC3)cc1Cl the results were FLuc inh inactive, GPT2 inhibitor inactive, 3T3 cytotox 25.1µM, HEK293 tox inconclusive and hNpr1 antagonist inactive.
Screening O=C(N[C@H]1CCN2C(=O)c3cc(/C=C/c4ccccc4)ccc3NC(=O)[C@H]12)c1cnccn1 returned FLuc inh inconclusive, GPT2 inhibitor inactive, 3T3 cytotox inactive, HEK293 tox inconclusive and hNpr1 antagonist inactive.
For O=C1CS(=O)C2(CCN(S(=O)(=O)Cc3ccccc3)CC2)N1CC1CC1 (centres undefined) the results were FLuc inh inactive, GPT2 inhibitor inactive, 3T3 cytotox inactive, HEK293 tox inactive and hNpr1 antagonist inactive.
Screening CSc1ccc(-c2cccc(C(=O)NCCNC(=O)c3ccccc3C)c2)cc1 returned GPT2 inhibitor inactive, 3T3 cytotox inactive and HEK293 tox 25.1µM.
Cc1cnc(-c2ccccc2)n1CCC1CCN(C(=O)C2(c3ccccc3)CC2)CC1 was read as GPT2 inhibitor inactive, 3T3 cytotox inconclusive and HEK293 tox 35µM.
For O=C(NCc1ccc2c(c1)OCO2)C1CCN(c2nccc(Nc3ccccc3Cl)n2)CC1 the results were GPT2 inhibitor inactive, 3T3 cytotox 35µM and HEK293 tox 28µM.
O=C(Nc1cccc(-c2nnc3n2CCCC3)c1)c1ccc(Cl)cc1 was read as FLuc inh inconclusive, GPT2 inhibitor inactive, 3T3 cytotox inconclusive, HEK293 tox inconclusive and hNpr1 antagonist inactive.
For COCCn1ncc(N2CCC(NC(=O)c3ccc(OC)c(F)c3)CC2)cc1=O the results were FLuc inh inactive, GPT2 inhibitor inactive, 3T3 cytotox inactive, HEK293 tox inactive and hNpr1 antagonist inactive.
For COc1ccc(-n2nc(C3CCN(Cc4ccc(OC(F)(F)F)cc4)CC3)[nH]c2=O)cc1 the results were FLuc inh inactive, GPT2 inhibitor inactive, 3T3 cytotox inactive, HEK293 tox inconclusive and hNpr1 antagonist inconclusive.
CC(C(=O)NCc1ccccc1)N1C(=O)COc2ccc(C(=O)COc3ccc(Cl)cc3)cc21 (centres undefined) was read as FLuc inh inactive, GPT2 inhibitor inactive, 3T3 cytotox inconclusive, HEK293 tox 89.1µM and hNpr1 antagonist inactive.
For O=C1NCCCc2[nH]c(-c3cnn(-c4cccc(F)c4)c3)nc21 the results were FLuc inh 22µM, GPT2 inhibitor inactive, 3T3 cytotox inactive, HEK293 tox inconclusive and hNpr1 antagonist inactive.
For COc1ccccc1C(=O)NC1CCN(c2cc(-c3cccs3)[nH]n2)C1 (centres undefined) the results were FLuc inh inactive, GPT2 inhibitor inconclusive, 3T3 cytotox inactive, HEK293 tox inconclusive and hNpr1 antagonist inactive.
For CCCCn1c(=O)c(C(=O)NCc2ccccc2)nc2cccnc21 the results were GPT2 inhibitor inactive, 3T3 cytotox inconclusive and HEK293 tox inconclusive.
Screening COC(=O)CNC(=O)c1ccc(-c2ccc(OC)nn2)cc1 returned 3T3 cytotox inactive and HEK293 tox inactive.
Screening CC(=O)N1CC2(CCCN(Cc3cc4ccccc4[nH]3)C2)Cc2ccccc21 (centres undefined) returned GPT2 inhibitor inactive, 3T3 cytotox 25µM and HEK293 tox inconclusive.
Screening FC(F)(F)CN1C2CCC1CN(c1nnnn1-c1ccccc1)C2 returned GPT2 inhibitor inactive, 3T3 cytotox inactive and HEK293 tox inactive.
O=C(Cc1cccc(F)c1)NC1CCN(c2ccc(F)cc2)C1=O (centres undefined) was read as FLuc inh inactive, GPT2 inhibitor inactive, 3T3 cytotox inactive, HEK293 tox inactive and hNpr1 antagonist inactive.
Screening O=C(CNC(=O)c1cccc(-c2ccc(C(F)(F)F)cc2)c1)NCc1ccc(F)cc1 returned GPT2 inhibitor inactive, 3T3 cytotox inconclusive and HEK293 tox inconclusive.
`O=C1NCCC[C@@H]1NC(=O)[C@@H]1CN(C(=O)C2CCCCC2)CCN1C(=O)c1cccc(F)c1` gave FLuc inh inactive, GPT2 inhibitor inactive, 3T3 cytotox inactive, HEK293 tox inactive and hNpr1 antagonist inactive.
Screening CSc1ccc(-c2cccc(CN3CCC(NC(=O)c4ccc(Cl)cc4)CC3)c2)cc1 returned 3T3 cytotox inactive and HEK293 tox inactive.
Screening Fc1cccc(NC2CCCN(Cc3cccn3-c3nccs3)C2)c1 (centres undefined) returned FLuc inh inactive, GPT2 inhibitor inactive, 3T3 cytotox inconclusive, HEK293 tox 44.7µM and hNpr1 antagonist inactive.
For CN1CCC(OC2CCN(C(=O)CCCc3ccccc3)CC2)CC1 the results were FLuc inh 28µM, GPT2 inhibitor inactive, 3T3 cytotox inactive, HEK293 tox inactive and hNpr1 antagonist inactive.
NC1CCN(Cc2ccc(C(=O)NCc3ccc(S(N)(=O)=O)cc3)c(=O)[nH]2)C1 (centres undefined) was read as FLuc inh inactive, GPT2 inhibitor inactive, 3T3 cytotox inactive, HEK293 tox inactive and hNpr1 antagonist inactive.
For Cc1nc2ccc(C(=O)NCc3cccnc3Oc3ccccc3C)cc2[nH]1 the results were FLuc inh inactive, GPT2 inhibitor inactive, 3T3 cytotox 50µM, HEK293 tox inconclusive and hNpr1 antagonist inactive.
CCn1cc(-c2ccc(Cl)cc2)cc1C(=O)NCCOC was read as FLuc inh inactive, GPT2 inhibitor inactive, 3T3 cytotox inactive, HEK293 tox inactive and hNpr1 antagonist inactive.
Screening Cn1ncc2c(C(=O)Nc3cccc(Cl)c3)cc(-c3ccc(Cl)cc3Cl)nc21 returned GPT2 inhibitor inactive, 3T3 cytotox 32µM and HEK293 tox 22µM.
For CC1(c2ccccc2)N(Cc2ccc(O)cc2)C(=O)OC12CCN(CC1CC1)CC2 (centres undefined) the results were FLuc inh inactive, GPT2 inhibitor inactive, 3T3 cytotox 79.4µM, HEK293 tox inconclusive and hNpr1 antagonist inactive.
For Oc1ccccc1CNC1(Cc2cc(-c3ccc(F)cc3)on2)COC1 the results were FLuc inh inactive, GPT2 inhibitor inactive, 3T3 cytotox inconclusive, HEK293 tox 100µM and hNpr1 antagonist inconclusive.
`Cc1ccc(C)c(-c2cc3c(=O)n(CCNC(=O)c4ccc(F)cc4Cl)ccn3n2)c1` gave FLuc inh inactive, GPT2 inhibitor inactive, 3T3 cytotox 32µM, HEK293 tox 40µM and hNpr1 antagonist inactive.
COc1ccccc1-c1cccc(CN2CCC(N[S+](=O)([O-])CCC(F)(F)F)CC2)c1 was read as GPT2 inhibitor inactive, 3T3 cytotox inconclusive and HEK293 tox inconclusive.
CC1CCCCC1NC(=O)c1ccc2nccn2c1 (centres undefined) was read as GPT2 inhibitor inactive, 3T3 cytotox inactive and HEK293 tox inactive.
Screening Cc1ccc(-c2noc([C@@H]3C[C@H](NS(=O)(=O)c4ccc(C)cc4)CN3C)n2)cc1 returned FLuc inh 22µM, GPT2 inhibitor inconclusive, 3T3 cytotox 89µM, HEK293 tox 71µM and hNpr1 antagonist inconclusive.

Screening results deposited in PubChem BioAssay by National Center for Advancing Translational Sciences (NCATS).
